About 320 (15%) of roughly 2,100 compounds were called active. Not shown: some 52% with an inconclusive outcome. Calls come from the whole dose curve; as a rule, active = well fitted cell-killing curve with a large enough effect; inconclusive = small, poorly fitted or top-dose-only effect, or effect the other way; inactive = flat fitted curve, though single readings scatter. The list shows a part of the results. Entries that show only a call come without a potency.
Test: Viability Counterscreen for CMV-Luciferase Assay of Inhibitors of ATXN expression; note: nearly all actives have a fitted effect of over 55% in size
Conditions: HEK-293 CMV-luciferase cells viability, protease fluorescence, 24 h
Procedure, shortened: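 Compounds are tested in a dilution series on HEK-293 cells carrying the CMV-driven luciferase. After a 24 hr incubation, a protease substrate (25 uM final, 30 min) gives the viability fluorescence, and SteadyGlo gives the reporter luminescence.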
Potency is the fitted concentration of half-maximal effect.

SMILES | Potency
CC(C)COc1cccc(C(=O)N(CC(=O)Nc2ccccc2C(F)(F)F)Cc2ccco2)c1 | inactive
O=S(=O)(Nc1cccc2cccnc12)c1ccccc1 | inactive
CN(C)CCNc1ncnc2c1sc1nc(N3CCOCC3)c3c(c12)CC(C)(C)SC3 | 17.8 µM (active)
CCN(CC(=O)Nc1cccc(OC)c1)CC(=O)Nc1ccc(Br)c(C)c1 | 17.8 µM (active)
O=C(NC(=S)N1CCN(c2ccc(F)cc2)CC1)c1cccs1 | inactive
Cc1noc2ncnc(N3CCN(c4cccc(Cl)c4)CC3)c12 | inactive
COc1ccccc1-c1cc2nc(-c3ccccc3)cc(N3CCN(C(=O)c4ccoc4)CC3)n2n1 | 10 µM (active)
CC(C)N(C(=O)COC(=O)c1ccccc1C(=O)c1ccc(Cl)c([N+](=O)[O-])c1)C(C)C | inactive
Cc1cc(C)c2c(CC(=O)Nc3ccc(Cl)cn3)coc2c1 | inactive
O=C1N(c2ccccc2)C[C@@H]2C[C@@H](c3cc4ccccc4o3)N3CCC[C@@]123 | 0.355 µM (active)
O=C(c1cc(COc2cccc(C(F)(F)F)c2)on1)N1CCC(c2ccncc2)CC1 | inactive
CCCn1ncc(CN2CCC(C(=O)Nc3cccc(-c4cccc(F)c4)c3)CC2)c1C | inactive
CN(C)c1nc(N/N=C/c2c[nH]c3ccccc23)nc(N2CCOCC2)n1 | inactive
COc1ccc([C@@]2(C(C)C)ON(c3ccccc3C(F)(F)F)C2=O)cc1 | inactive
CCCC(=O)Nc1c(C(=O)OCC)[nH]c2ccccc12 | inactive
CC[n+]1c(/C=C/c2c[nH]c3ccccc23)ccc2cc(C)ccc21 | 12.6 µM (active)
Cc1ccc2cc(C#N)c(N3CCN(C(=O)c4ccccc4)CC3)nc2c1 | inactive
NS(=O)(=O)c1ccc(Nc2nc(-c3ccc(F)cc3)cs2)cc1 | inactive
CN(C)CCNC(=O)c1cccc(-c2cnc3c(NC=O)cc(-c4cccc(C(F)(F)F)c4)cn23)c1 | 22.4 µM (active)
CC(C)C(=O)NC(c1cccc([N+](=O)[O-])c1)c1ccc2cccnc2c1O (stereo not drawn) | 3.16 µM (active)
Cc1ccc2nc(SCc3ccc([N+](=O)[O-])cc3)[nH]c2c1 | inactive
CC1CC2(C)Oc3ccccc3CC2C(C)C1CNCCCN(C)C (stereo not drawn) | 35.5 µM (active)
CC1(C)Cc2c(c(N3CCOCC3)nc3sc4c(NN)ncnc4c23)CS1 | inactive
CC1=C(CC[C@@H](C)CO)OC2CC3C4CCC5CC(O)CCC5(C)C4CC(=O)C3(C)C12 (stereo partly drawn) | inactive

SMILES | Potency
COc1ccc(/C=C/C(O)=C2/C(=O)N(C)C3(C)CC2c2ccccc2O3)cc1 (stereo not drawn) | inactive
CCOCCn1ccc2c(OCC(=O)Nc3ccc(OC)c(OC)c3)cccc2c1=O | inactive
O=C(NNC(=O)C(c1ccccc1)c1ccccc1)c1ccccn1 | 10 µM (active)
Cc1ccc(CN2CCC(c3nc4ccc(Cl)cc4[nH]3)CC2)cc1 | inactive
CCN1c2ccccc2NC2N=C(OC)C(c3ccccc3)C21 (stereo not drawn) | 12.6 µM (active)
COc1cc([N+](=O)[O-])cc(/C=N/NC(=O)c2ccc(NC(=O)c3ccc(C)cc3)cc2)c1O | 1.41 µM (active)
CCCCNC(=NCc1cccc(C(F)(F)F)c1)Nc1ccccc1 | inactive
COc1cnc(-c2ccccn2)nc1NC(C)C | 6.31 µM (active)
O=C(NCC1CC1)c1ccc2c(c1)S(=O)(=O)c1cc(Cl)ccc1C2=O | inactive
CCc1cc2c(=O)c(-c3cnn(-c4ccccc4)c3)coc2c(CN2CCOCC2)c1O | inactive
COc1ccc2nc(C)cc(SCC(=O)N/N=C/c3ccc(O)cc3O)c2c1 | 7.94 µM (active)
Cc1nnc(SCC(N)=O)n1CC1CCCO1 (stereo not drawn) | inactive
COc1cc(/C=N/Nc2ccc(Cl)c(C(=O)O)c2)ccc1OC(=O)c1ccco1 | inactive
O=C(Oc1c(CN2CCOCC2)cc(Cl)c2cccnc12)c1ccccc1F | inactive
CC(C)(C)OC(=O)N1CCC(c2c(C(=O)NCC3CCN(C4CCCC4)C3)cnn2-c2cccc(Cl)c2)CC1 (stereo not drawn) | inactive
Cc1ccc(S(=O)(=O)Nc2cccc3cccnc23)cc1 | inactive
CC(C)NC1CCC(Nc2ccnc3cc(Cl)ccc23)CC1 (stereo not drawn) | 15.8 µM (active)
N#Cc1ccccc1NC(=O)C1SC(=Nc2ccccc2)C(C(=O)Nc2ccc(Cl)cc2)=C1N (stereo not drawn) | inactive
COc1ccccc1CNc1nc(NCc2ccc(NC(C)=O)cc2)c2sccc2n1 | inactive
CCn1c2ccccc2c2cc(/C=N/n3cnnc3)ccc21 | inactive
OC[C@@H]1CN(Cc2ccncc2)C[C@H](n2cnc3c(N4CCN(c5ccccc5)CC4)ncnc32)O1 | inactive
CCC(C)(C)c1ccc(OCCCC[n+]2ccccc2)c(C(C)(C)CC)c1 | inactive
OC(c1cc(-c2cccc(Cl)c2)nc2ccccc12)C1CCCCN1 (stereo not drawn) | 17.8 µM (active)
Cc1cc(C)cc(NC(=O)CCC(=O)Nc2cc(C)on2)c1 | inactive

SMILES | Potency
CCN1CCN(Cc2ccc(NC(=O)c3ccc(C)c(NC(=O)c4nccnc4N)c3)cc2C(F)(F)F)CC1 | inactive
O=C(Nc1ccc(N2CCN(C(=O)c3ccco3)CC2)c(Cl)c1)c1cccs1 | 28.2 µM (active)
CCc1cc(-c2[nH]ncc2-c2ccc(OC)cc2)c(O)cc1O | inactive
COc1ccc(N2CCN(c3ccnc4cc(Cl)ccc34)CC2)cc1 | inactive
OCC1(CCOc2ccccc2)CCN(CC2=Cc3cc(Cl)ccc3OC2)CC1 | inactive
CC1CCN(Cc2c(C(=O)N/N=C/c3cc(Br)ccc3O)nnn2-c2nonc2N)CC1 | inactive
CCOC(=O)c1c(C)nn(-c2ccc(NC(=O)/C=C/C(=O)O)cc2)c1C | inactive
CCn1c2ccccc2c2cc(NC(=O)COC(=O)c3ccccc3F)ccc21 | inactive
CC[C@]12c3[nH]c4ccc(Cl)cc4c3CCN1C(=O)[C@@H](CC(=O)NCC13CC4CC(CC(C4)C1)C3)C[C@@H]2C(=O)N1CCN(C(=O)C2CC2)CC1 | 22.4 µM (active)
COCc1ccc(CN2CCC(C(=O)Nc3cccc(-c4cccc(Cl)c4)c3)CC2)o1 | 17.8 µM (active)
CC(NC(=O)Nc1cccc([N+](=O)[O-])c1)c1ccc2c(c1)OCO2 (stereo not drawn) | inactive
COc1ccc(C)cc1Nc1nc(N)c2cc(OC)c(OC)cc2n1 | inactive
COc1cc(C#Cc2c(-c3cncn3C)n(C)c3ccc(-c4ccc(CN5CCOCC5)cc4)cc23)cc(OC)c1 | inactive
C=CCN(C(=O)CSc1nc2c(sc3ccccc32)c(=O)n1CCN(CC)CC)c1ccccc1 | 20 µM (active)
O=C(CNC(=O)c1ccccc1O)N/N=C/c1cc(Br)ccc1OC(=O)/C=C/c1ccco1 | inactive
O=c1ccc2ccccc2c2ccccc12 | 10 µM (active)
CCOC(=O)c1c(NC(=O)COC(=O)c2ccccc2NC)sc(C(=O)N(C)C)c1C | inactive
COc1ccc(N(CC(=O)N2CCN(c3ccc(Cl)cc3)CC2)S(=O)(=O)c2c(C)n[nH]c2C)cc1 | inactive
Cn1c(CO)c(-c2ccccc2)c2cc([N+](=O)[O-])ccc21 | inactive
Cc1ccc(-c2ccc(/C=N/c3ncn[nH]3)o2)cc1Cl | inactive
COc1cccc(/C=C2/SC(=S)N(CCCC(=O)Nc3ccc(O)cc3)C2=O)c1 | 3.98 µM (active)
CC(C)C[C@H](N)c1cn([C@@H](CCCCN)C(=O)N2CCNCC2)nn1 | inactive
CCOC(=O)/C=C/C(=O)Nc1ccc(Oc2ccccc2)cc1 | inactive
Cc1ccc(-c2csc(N3CCN(c4cc5c(cc4Cl)nc(-c4ccncc4)n5CCOCCO)CC3)n2)cc1 | inactive

SMILES | Potency
Cc1cc(C)c2nc(NNC(=O)c3cc(-c4cccs4)nc4ccccc34)sc2c1 | inactive
CCN(CC)S(=O)(=O)c1ccc(C(=O)Nc2ccc(Cc3ccncc3)cc2)cc1 | inactive
CC(=O)c1cccc(-c2ccnc3c2CC(C(=O)Nc2ccc(F)c(Cl)c2)O3)c1 (stereo not drawn) | inactive
Cc1cccc(OCCCC(=O)Nc2nc3ccccc3[nH]2)c1 | inactive
COc1ccc2nc(C)c3c(c2c1)OC(C(C)(Cl)Br)C3 (stereo not drawn) | inactive
O=C(Nc1ccc[n+](CC(=O)c2cccc3ccccc23)c1)c1ccccc1 | 3.16 µM (active)
COc1ccc(C)cc1Nc1nc(C)nc2sc(C)cc12 | inactive
N=c1ccn(CC(=O)c2ccc(-c3ccccc3)cc2)cc1 | inactive
O=C(NC(Nc1nc2ccc([N+](=O)[O-])cc2s1)(C(F)(F)F)C(F)(F)F)c1ccccc1 | 0.562 µM (active)
O=C1C=CCC(/C=C/c2ccccc2)O1 (stereo not drawn) | 31.6 µM (active)
C/C(=N\NC(=O)CSCc1ccc([N+](=O)[O-])cc1)c1ccccc1O | inactive
Cc1ccc(-n2cccn2)c(CN2CCCC(C(=O)c3ccc4c(c3)OCO4)C2)c1 (stereo not drawn) | inactive
COC(=O)c1c(C)oc2ccc(N(C(=O)c3ccncc3)S(=O)(=O)c3ccc(C)cc3C)cc12 | inactive
O=C(NC(c1ccccc1)c1c(O)ccc2ccccc12)c1ccccc1Cl (stereo not drawn) | inactive
CNc1ccccc1C(=O)OC(C)C(=O)Nc1ccc(Cl)cn1 (stereo not drawn) | inactive
CC(=O)c1ccc(S(=O)(=O)N2CCN(CCOc3ccc(Br)cc3)CC2)cc1 | inactive
CCOC(=O)[C@H]1[C@H]2COc3ccc(OC)cc3[C@@H]2N2C(=O)c3cc(OC)c(OC)cc3NC(=O)[C@@]12C | inactive
O=[N+]([O-])c1cc(CN2CCN(c3ccccc3)CC2)c(O)c2ncccc12 | 11.2 µM (active)
CC(=O)Nc1cccc(-c2ccnc3c2CC(C)(C(=O)Nc2ccc(Cl)c(C(F)(F)F)c2)O3)c1 (stereo not drawn) | 28.2 µM (active)
CC(C)(C)c1ccc(OCCCC(=O)NNC(=O)c2ccccc2O)cc1 | 25.1 µM (active)
C=CCn1c(C)c(/C=C/c2cc[n+](C)cc2)c2ccccc21 | inactive

Reference: PubChem BioAssay AID1745849 (National Center for Advancing Translational Sciences (NCATS), 2022)
